In PubChem BioAssay (NCATS):
Inconclusive results are not listed. Unmarked numbers belong to inactive results. Calls follow the shape of the dose curve; as a rule, active = well fitted curve in the direction sought with a large enough effect; inconclusive = small, poorly fitted or top-dose-only effect, or another doubt; inactive = no such curve, though single readings can be large or run the other way. Where a SMILES comes first, the peptide text is derived from it. Bridges are numbered along the chain shown (N, C = ends). [ ]: non-standard residue; d: D form. hArg = N=C(N)NCCCC[C@H](N)C(=O)O; Mpa = O=C(O)CCS

Assay: qHTS Assay for Identifying Gametocytocidal Compounds (AID 743244);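 also: actives lower the fluorescent signal which means gametocytes are killed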
Conditions: P. falciparum 3D7 stage III-V gametocytes, alamarBlue, 72 h; max response: hits give low values
Method in brief: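 Using 20,000 stage III–V 3D7 gametocytes per well, compounds were incubated 72 h under 37 °C/5% CO2. Viability was then assessed by 24 h alamarBlue reduction, measured fluorometrically at 525/598 nm.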
% is scaled to controls: 0 for no effect and ±100 for the full control effect.

Compound | max response
CC1(C)S[C@@H]2[C@H](NC(=O)C(C(=O)O)c3ccccc3)C(=O)N2[C@H]1C(=O)O (some centres not stated) | -0.734%
O=C(O)/C=C/c1ccc(Cn2ccnc2)cc1 | 13.5%
CCCCCCCC(=O)OCC(O)CO (configuration not stated) | 0.163%
CN(C/C=C/C#CC(C)(C)C)Cc1cccc2ccccc12 | -1.43%
CNc1c2c(nn1C)CCCC2 | 6.79%
Cc1c(NC(=O)c2cccnc2)c(=O)n(-c2ccccc2)n1C | -5.32%
O=C(O)Cc1cn(-c2ccccc2)nc1-c1ccc(Cl)cc1 | 6.52%
Cc1cc(NC(=O)C2=C(O)c3ccccc3S(=O)(=O)N2C)no1 | -9.54%
O=C(/C=C/c1ccc(O)c(O)c1)O[C@@H]1C[C@@](OC(=O)/C=C/c2ccc(O)c(O)c2)(C(=O)O)C[C@@H](O)[C@@H]1O | 3.41%
NS(=O)(=O)c1ccc(NC(=O)CCC(=O)O)cc1 | -3.82%
C[C@@H](c1ncncc1F)C(O)(Cn1cncn1)c1ccc(F)cc1F (some centres not stated) | 4.12%
O=C(O)[C@@H]1[C@H]2C[C@H]3c4[nH]c5ccccc5c4CCN3C[C@@H]2CC[C@@H]1O | -6.8%
CC(C)=CCC[C@@](C)(O)[C@H]1CC=C(C)CC1 | 10.2%
CCOC(=O)c1cccnc1 | 2.39%
Cc1cc(C)c(NC(=O)CN(CC(=O)O)CC(=O)O)c(C)c1Br | 9.03%
c1ccc2[nH]ccc2c1 | -5.55%
O=C(Cn1ccnc1[N+](=O)[O-])NCCO | 11.8%
CN1C(C)(C)CCCC1(C)C | -1.65%
CC(N)CCCC(C)(C)O (configuration not stated) | -9.78%

Compound | max response
CC(=O)Oc1cccc(C)c1 | 19.2%
Cc1ccc(S(=O)(=O)NC(=O)NC2CCCCC2)cc1 | 0.0407%
CCN(CC)CC1CCCCN1CC(=O)N1c2ccccc2C(=O)Nc2cccnc21 (configuration not stated) | 3.31%
O=C(O)CNC(=O)c1ccccc1I | -0.623%
Cc1cccc(C)c1NC(=O)CC12CCCN1CCC2 | 0.37%
Cc1ccsc1C(=CCCN1CCC[C@@H](C(=O)O)C1)c1sccc1C | -0.959%
NC(=O)[C@@H]1CSSCCC(=O)N[C@@H](CCCCN=C(N)N)C(=O)NCC(=O)N[C@@H](CC(=O)O)C(=O)N[C@@H](Cc2c[nH]c3ccccc23)C(=O)N2CCC[C@H]2C(=O)N1 ([Mpa][hArg]GDWPC-NH2; disulfide 1-7) | 6.22%
Cc1ncc(CO)c(CN)c1O | 6.59%
CC(C)CCCC(C)CCCC(C)CCCCC(C)CCCC(C)CCCC(C)C (configuration not stated) | 5.26%
NS(=O)(=O)c1cc(-c2nn[nH]n2)c(NCc2cccs2)cc1Cl | 54.3%
C[C@@H]1CCC[C@H](C)N1 | 20.8%
O=c1[nH]cnc2nc[nH]c12 | -7.32%
CCCCCCCCCCC(CO)CCCCCCCC (configuration not stated) | -4.55%
CC(C)c1cc2c(cc1S(=O)(=O)O)[C@@]1(C)CCC[C@@](C)(C(=O)O)[C@@H]1CC2 | -8.74%
CC[C@H](C)[C@H](N)C(=O)O | -11.6%
CC(C)C[C@@H](N)C(=O)O | -9.37%
CC1CCc2cc(F)cc3c(=O)c(C(=O)O)cn1c23 (configuration not stated) | -10.9%
OCc1ccc(Cl)cc1Cl | -2.07%
